In PubChem BioAssay:

How the values were obtained:
[1] = molecular target: Tumor necrosis factor receptor superfamily member 10B (Homo sapiens) (UniProt O14763); assay: caspase-8 TRAIL sensitization, hit retest, confirmation, cell-based, NB7+caspase-8, with/without TRAIL, luminescence panel (AID 651596); conditions: NB7 neuroblastoma + caspase-8, TRAIL sensitization, luminescence viability, with TRAIL, mean of runs, at 10 µM, stronger effect = higher value
[2] = as above; conditions: NB7 neuroblastoma + caspase-8, without TRAIL, luminescence viability, without TRAIL, mean of runs, at 10 µM

Chain of Tumor necrosis factor receptor superfamily member 10B (Homo sapiens) (O14763 whole entry, looked up): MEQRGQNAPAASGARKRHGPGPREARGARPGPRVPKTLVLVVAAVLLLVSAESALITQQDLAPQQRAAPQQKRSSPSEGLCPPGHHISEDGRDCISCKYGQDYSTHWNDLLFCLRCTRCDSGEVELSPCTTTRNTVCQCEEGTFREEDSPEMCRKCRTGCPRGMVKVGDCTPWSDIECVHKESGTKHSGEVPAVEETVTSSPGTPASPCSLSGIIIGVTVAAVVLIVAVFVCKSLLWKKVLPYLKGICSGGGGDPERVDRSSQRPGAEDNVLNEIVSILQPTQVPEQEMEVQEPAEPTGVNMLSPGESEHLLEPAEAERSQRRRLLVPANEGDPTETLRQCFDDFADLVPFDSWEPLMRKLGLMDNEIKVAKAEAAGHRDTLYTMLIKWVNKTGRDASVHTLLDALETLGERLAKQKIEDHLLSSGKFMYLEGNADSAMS

Compound	activity [1] [%]	activity [2] [%]
Cn1c(-c2ccccc2)c(C(=O)CCl)c2ccccc21	99.2	99.2
CCOC(=O)c1c(C)oc2c(F)c(F)c(F)c(F)c2c1=O	99.2	99.2
CCOC(=O)c1sc(NC(=O)c2ccccc2OC)nc1C	26.1	31.9
Cc1nc(N)nc(N)c1-c1ccc([N+](=O)[O-])cc1	71.8	81.2
COc1ccc(NC(=O)c2cccc3c2C(=O)c2ccc(-c4ccc(F)cc4OCc4ccccc4)cc2S3(=O)=O)cc1	20.6	31.4
Nc1nc(N)c2cc(S(=O)(=O)c3ccc4ccccc4c3)ccc2n1	64.9	72.5
C/C(=N\NC(=O)c1cc(O)ccc1O)c1cccc(NC(=O)c2ccc(Cl)cc2)c1	40.8	24.6
O=C(Nc1ccc(O)cc1)c1ccc(NC(=O)c2cccs2)cc1	85.2	84.8
Cc1ccccc1-n1nnnc1Sc1nnnn1-c1ccccc1	46.1	91.3
CCOc1ccc(CN(C)C(=O)[C@H](Cc2ccccc2)NC(=O)OCc2ccccc2)cc1OC	-12.3	1.82
Cc1cc(C)cc(C(=O)O/N=C(\N)c2ccc(Br)cc2)c1	89.5	89.5
CCCC(=O)Nc1ccc(C(=O)N/N=C/c2ccc[nH]2)cc1	98.5	97.8
Nc1c(N(C(=O)Nc2ccc(Cl)c(Cl)c2)C2CCCC2)c(=O)[nH]c(=O)n1Cc1ccccc1	46.5	46
COc1cc2c(cc1OC)C(c1cc(Br)ccc1F)N(C(=O)CCl)CC2 (stereo not given)	98.6	98.7
CC(C)(CNC(=O)c1ccc([N+](=O)[O-])c(Cl)c1)CNC(=O)c1ccc([N+](=O)[O-])c(Cl)c1	54.5	60.3
